The results in this text go back to PubChem BioAssay AID1851 (National Center for Advancing Translational Sciences (NCATS), 2009).

Values joined by “and” are separate entries in the source; they are usually repeats but may differ in a detail not shown here. Equal entries are not always repeated. The campaign covered roughly 16,000 compounds. About 5,700 (36%) were called active. About 24% were inconclusive and are not listed. The list shows a part of the results. A number with no mark means an inactive call. Calls follow the shape of the dose curve; as a rule, active = well fitted curve in the direction sought with a large enough effect; inconclusive = small, poorly fitted or top-dose-only effect, or effect the other way; inactive = no such curve, though single readings can be large or run the other way.
% is scaled to controls: 0 for no effect and ±100 for the full control effect.

In this test the target is Cytochrome P450 1A2 (Homo sapiens) (UniProt P05177). As to the kind of experiment: Cytochrome panel assay with activity outcomes. The conditions noted are these: recombinant CYP, pro-luciferin dealkylation, luminescence, p450-cyp1a2; series mostly up to 57.1 µM; activity, negative = inhibition: at the top concentration.
Chain of Cytochrome P450 1A2 (Homo sapiens) (P05177 whole entry, looked up): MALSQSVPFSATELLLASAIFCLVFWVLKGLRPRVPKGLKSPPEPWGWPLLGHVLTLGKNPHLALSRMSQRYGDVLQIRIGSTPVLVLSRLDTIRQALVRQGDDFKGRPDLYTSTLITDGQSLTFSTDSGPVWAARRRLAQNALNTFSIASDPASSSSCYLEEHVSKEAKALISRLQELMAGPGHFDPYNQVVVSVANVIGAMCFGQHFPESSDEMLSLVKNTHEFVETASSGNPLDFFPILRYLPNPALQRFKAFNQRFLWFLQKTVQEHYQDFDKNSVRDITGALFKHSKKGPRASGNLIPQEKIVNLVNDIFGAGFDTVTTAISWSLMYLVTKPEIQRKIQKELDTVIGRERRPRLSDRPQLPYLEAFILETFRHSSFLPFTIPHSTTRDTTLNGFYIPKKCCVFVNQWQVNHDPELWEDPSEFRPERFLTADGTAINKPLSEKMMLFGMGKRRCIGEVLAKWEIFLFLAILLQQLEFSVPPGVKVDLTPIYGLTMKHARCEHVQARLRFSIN
As to `CCCN1CCC[C@@H]2Cc3nc(N)ncc3C[C@H]21`, the “activity, negative = inhibition” value is 5.61%. Same read-out and setting: to `C[N+](C)(C)CCCCCCCCCC[N+](C)(C)C` belongs -7.81% [at 25.6 µM]; to `CCOC(=O)C1=C(C)OC(N)=C(C#N)C12C(=O)N(C)c1ccccc12` (configuration not stated), 10.1%; to `O=P(c1ccccc1)(c1ccccc1)N1CC2(CC2)CC(O)(c2ccccc2)C1` (configuration not stated), -19.7%. The same measure, in the same setting: to `O=C(O)CP(=O)(O)c1ccc(Cl)cc1` belongs -12.7%; to `CCNC(=S)NC1CC2CCCC(C1)N2Cc1ccco1` (configuration not stated), 0.456%. On to `O=[N+]([O-])c1ccc(N2CCNCC2)cc1NCC1CCCO1` (configuration not stated), for which the AC50 (in general, the concentration giving half of the maximal activity seen) was 1.41 µM (active). Consider `CCCN1CC[C@@H]2c3cc(O)ccc3CC[C@H]21`, for which the “activity, negative = inhibition” value is -9.66%.

In the case of `CN1C2CCC1CC(OC(=O)c1ccc(Cl)cc1)C2` (configuration not stated), the “activity, negative = inhibition” value was 3.37%. Take `COC(=O)C[C@](O)(CCCC(C)(C)O)C(=O)O[C@@H]1C(OC)=C[C@]23CCCN2CCc2cc4c(cc2[C@H]13)OCO4`: the “activity, negative = inhibition” value was -9.9%. Same read-out and setting: to `CN1CC[C@@]23c4ccccc4N[C@H]1[C@]21CCN(C)[C@@H]3Nc2ccccc21` belongs -4.88% [at 25.6 µM]. On to `NC(=O)c1ncn([C@H]2O[C@@H](CO)[C@@H](O)[C@@H]2O)n1`, for which the activity, negative = inhibition is 2.01% [at 25.6 µM].

Turning to `O=C(CNS(=O)(=O)c1cccs1)N1CCC2(CC1)OCCO2`, the AC50 entry is “inactive”. On to `NCCc1c[nH]c2ccc(O)cc12`, for which the concentration at half-maximal activity (AC50) was 2 µM (active). For the compound `NCCc1c[nH]c2ccc(C(N)=O)cc12`, the AC50 is 6.31 µM (active) and 1.26 µM (active). With `O=C(c1ccccc1F)c1cn(CC(=O)N2CCOCC2)c2ccccc12`, the “activity, negative = inhibition” value is 0.466%. Still for that read-out and setting: with `CCN1C[C@]2(C)CC[C@@H](O)[C@]34[C@@H]5CC6[C@@H](OC)C[C@@](O)([C@H]5[C@@H]6O)[C@@H](C[C@@H]23)[C@H]14` the figure was -9.03%.

For `CNC(=O)Oc1ccc2c(c1)[C@@]1(C)CCN(C)[C@@H]1N2C`, the “activity, negative = inhibition” value was -6.82% [at 25.6 µM]. Still for that read-out and setting: to `C[C@@]12CC[C@@H]3[C@H](CCC4=CC(=O)CC[C@]43C)[C@@H]1CC[C@@H]2C(=O)Cn1cnc2c(=S)nc[nH]c21` belongs -15.8% [at 11.4 µM]; to `O=C(O)C[O][Sb][O]CC(=O)O`, -7.83% [at 2.29 µM]. Same read-out and setting: with `CCCC(CCC)C(=O)O` the figure was -4.79%; with `COCCNC(=S)NC1CC2CCCC(C1)N2Cc1cccs1` (configuration not stated), 0.311%.
